Measurements as given in the supplement of paper PMC11732987, “Enantioselective OTUD7B fragment discovery through chemoproteomics screening and high-throughput optimisation” (Communications Chemistry, 2025).
A number with no mark means an inactive call.

How the values were obtained:
Experiment in all cases: log2 ratio of Biotin-Ahx-Ub-VS probe labelling (fragment/DMSO); higher = less target engagement (more negative = stronger competition), active = hit call of the paper (q ≤ 0.05, log2 ratio ≤ -1)
Settings in all cases: compound concentration: 200 uM; treatment time: 3 h
OTUD6B = molecular target: T1, OTUD6B (UniProt Q8N6M0)
T1 sequence (whole entry): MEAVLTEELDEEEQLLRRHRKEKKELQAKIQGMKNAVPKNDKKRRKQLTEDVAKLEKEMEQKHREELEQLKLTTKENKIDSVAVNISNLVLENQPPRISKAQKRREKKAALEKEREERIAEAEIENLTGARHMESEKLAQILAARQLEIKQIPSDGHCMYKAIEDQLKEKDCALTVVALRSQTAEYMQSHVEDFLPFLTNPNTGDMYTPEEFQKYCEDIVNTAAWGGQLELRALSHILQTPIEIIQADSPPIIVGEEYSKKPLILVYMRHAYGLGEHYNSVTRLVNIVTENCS
Procedure, shortened: (§1)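 HEK293T lysate, 495 µg per sample in Tris/CHAPS/IGEPAL buffer with protease inhibitors, was treated in triplicate with fragment at 200 µM or vehicle for 3 h and then with Biotin-Ahx-Ub-VS at 0.5 µM final for 1 h. Labelled DUBs were NeutrAvidin-enriched, digested with LysC and trypsin, and run by diaPASEF LC-MS/MS. Spectronaut label-free quantities were global-median-normalised, and values are average log2 fragment/vehicle ratios by unpaired t-test on proteins with ≥2 unique peptides.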

OTUD7B = molecular target: T2, OTUD7B (UniProt Q6GQQ9)
T2 sequence (whole entry): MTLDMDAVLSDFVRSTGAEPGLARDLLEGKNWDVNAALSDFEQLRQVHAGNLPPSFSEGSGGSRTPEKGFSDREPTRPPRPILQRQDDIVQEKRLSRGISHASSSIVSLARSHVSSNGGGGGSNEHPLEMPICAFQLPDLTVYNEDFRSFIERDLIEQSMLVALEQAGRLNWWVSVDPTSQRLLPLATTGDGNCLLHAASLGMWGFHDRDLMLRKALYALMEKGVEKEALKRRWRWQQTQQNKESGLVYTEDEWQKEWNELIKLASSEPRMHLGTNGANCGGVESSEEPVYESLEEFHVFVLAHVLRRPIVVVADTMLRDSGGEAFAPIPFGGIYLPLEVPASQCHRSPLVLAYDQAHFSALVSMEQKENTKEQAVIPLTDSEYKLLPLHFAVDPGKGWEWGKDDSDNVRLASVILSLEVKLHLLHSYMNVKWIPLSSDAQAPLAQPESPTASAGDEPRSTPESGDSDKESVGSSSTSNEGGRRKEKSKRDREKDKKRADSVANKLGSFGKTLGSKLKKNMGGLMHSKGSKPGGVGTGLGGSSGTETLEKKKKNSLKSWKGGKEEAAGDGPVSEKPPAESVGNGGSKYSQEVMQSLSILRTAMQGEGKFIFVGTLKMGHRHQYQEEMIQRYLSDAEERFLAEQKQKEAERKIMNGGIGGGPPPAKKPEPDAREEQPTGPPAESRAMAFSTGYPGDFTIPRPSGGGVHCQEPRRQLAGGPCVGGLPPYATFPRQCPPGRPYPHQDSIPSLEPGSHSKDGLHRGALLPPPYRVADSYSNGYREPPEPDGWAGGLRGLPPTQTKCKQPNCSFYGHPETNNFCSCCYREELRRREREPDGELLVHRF
Procedure, shortened: as §1

PRPF8 = PRPF8 (UniProt Q6P2Q9)
Procedure, shortened: as §1

PSMD7 = molecular target: T3, PSMD7 (UniProt P51665)
T3 sequence (whole entry): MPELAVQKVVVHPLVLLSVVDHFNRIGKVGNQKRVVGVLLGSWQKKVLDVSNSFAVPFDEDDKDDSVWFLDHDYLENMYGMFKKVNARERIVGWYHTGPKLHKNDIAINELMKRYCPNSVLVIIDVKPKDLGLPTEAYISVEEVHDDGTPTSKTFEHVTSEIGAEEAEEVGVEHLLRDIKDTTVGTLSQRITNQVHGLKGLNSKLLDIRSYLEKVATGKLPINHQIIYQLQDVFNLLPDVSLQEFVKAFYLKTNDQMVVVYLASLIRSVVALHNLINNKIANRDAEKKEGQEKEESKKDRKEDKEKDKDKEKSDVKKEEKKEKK
Procedure, shortened: as §1

UCHL1 = UCHL1 (UniProt P09936)
Procedure, shortened: as §1

UCHL3 = molecular target: T4, UCHL3 (UniProt P15374)
T4 sequence (whole entry): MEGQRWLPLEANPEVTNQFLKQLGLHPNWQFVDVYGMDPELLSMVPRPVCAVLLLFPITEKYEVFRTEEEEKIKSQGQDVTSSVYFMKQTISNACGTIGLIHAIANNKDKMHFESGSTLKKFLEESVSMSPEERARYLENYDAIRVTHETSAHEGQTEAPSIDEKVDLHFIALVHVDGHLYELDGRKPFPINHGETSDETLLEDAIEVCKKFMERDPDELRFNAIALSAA
Procedure, shortened: as §1

UCHL5 = molecular target: T5, UCHL5 (UniProt Q9Y5K5)
T5 sequence (whole entry): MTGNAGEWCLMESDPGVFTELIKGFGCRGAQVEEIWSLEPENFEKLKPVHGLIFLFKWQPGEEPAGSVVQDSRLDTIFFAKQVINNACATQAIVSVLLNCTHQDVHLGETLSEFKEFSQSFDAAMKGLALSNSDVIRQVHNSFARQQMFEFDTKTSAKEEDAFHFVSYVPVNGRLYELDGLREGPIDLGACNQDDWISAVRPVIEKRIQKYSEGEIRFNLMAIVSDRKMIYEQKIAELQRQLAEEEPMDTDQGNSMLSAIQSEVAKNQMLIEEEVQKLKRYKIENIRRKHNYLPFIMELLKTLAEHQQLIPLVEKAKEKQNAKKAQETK
Procedure, shortened: as §1

USP10 = USP10 (UniProt Q14694)
Procedure, shortened: as §1

USP15 = molecular target: T6, USP15 (UniProt Q9Y4E8)
T6 sequence (whole entry): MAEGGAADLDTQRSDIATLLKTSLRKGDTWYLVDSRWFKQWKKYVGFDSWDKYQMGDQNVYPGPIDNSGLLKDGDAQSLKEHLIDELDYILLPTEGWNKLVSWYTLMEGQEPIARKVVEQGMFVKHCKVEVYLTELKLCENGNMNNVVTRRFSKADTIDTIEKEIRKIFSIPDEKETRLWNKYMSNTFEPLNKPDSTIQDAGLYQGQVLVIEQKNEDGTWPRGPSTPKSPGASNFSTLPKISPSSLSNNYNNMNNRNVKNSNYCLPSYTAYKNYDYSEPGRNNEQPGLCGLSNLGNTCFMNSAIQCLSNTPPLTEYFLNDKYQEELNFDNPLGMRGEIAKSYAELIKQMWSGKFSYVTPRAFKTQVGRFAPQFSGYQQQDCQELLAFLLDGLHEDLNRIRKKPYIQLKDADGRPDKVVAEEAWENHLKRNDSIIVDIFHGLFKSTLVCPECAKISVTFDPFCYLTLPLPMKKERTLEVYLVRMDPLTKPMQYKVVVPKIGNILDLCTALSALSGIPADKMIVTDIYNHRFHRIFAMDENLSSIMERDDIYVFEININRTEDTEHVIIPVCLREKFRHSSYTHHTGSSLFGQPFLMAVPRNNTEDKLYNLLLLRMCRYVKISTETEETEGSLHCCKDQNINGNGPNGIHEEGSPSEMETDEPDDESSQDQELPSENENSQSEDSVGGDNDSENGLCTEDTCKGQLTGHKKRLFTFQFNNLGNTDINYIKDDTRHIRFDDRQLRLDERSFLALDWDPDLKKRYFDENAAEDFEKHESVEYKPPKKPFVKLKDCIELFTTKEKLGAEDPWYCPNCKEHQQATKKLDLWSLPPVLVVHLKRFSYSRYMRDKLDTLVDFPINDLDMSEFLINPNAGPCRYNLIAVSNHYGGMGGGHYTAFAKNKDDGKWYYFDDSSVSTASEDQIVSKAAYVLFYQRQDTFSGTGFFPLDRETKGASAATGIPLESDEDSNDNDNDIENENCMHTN
Procedure, shortened: as §1

USP16 = USP16 (UniProt Q9Y5T5)
Procedure, shortened: as §1

Chain of USP16 (Q9Y5T5 whole entry, looked up): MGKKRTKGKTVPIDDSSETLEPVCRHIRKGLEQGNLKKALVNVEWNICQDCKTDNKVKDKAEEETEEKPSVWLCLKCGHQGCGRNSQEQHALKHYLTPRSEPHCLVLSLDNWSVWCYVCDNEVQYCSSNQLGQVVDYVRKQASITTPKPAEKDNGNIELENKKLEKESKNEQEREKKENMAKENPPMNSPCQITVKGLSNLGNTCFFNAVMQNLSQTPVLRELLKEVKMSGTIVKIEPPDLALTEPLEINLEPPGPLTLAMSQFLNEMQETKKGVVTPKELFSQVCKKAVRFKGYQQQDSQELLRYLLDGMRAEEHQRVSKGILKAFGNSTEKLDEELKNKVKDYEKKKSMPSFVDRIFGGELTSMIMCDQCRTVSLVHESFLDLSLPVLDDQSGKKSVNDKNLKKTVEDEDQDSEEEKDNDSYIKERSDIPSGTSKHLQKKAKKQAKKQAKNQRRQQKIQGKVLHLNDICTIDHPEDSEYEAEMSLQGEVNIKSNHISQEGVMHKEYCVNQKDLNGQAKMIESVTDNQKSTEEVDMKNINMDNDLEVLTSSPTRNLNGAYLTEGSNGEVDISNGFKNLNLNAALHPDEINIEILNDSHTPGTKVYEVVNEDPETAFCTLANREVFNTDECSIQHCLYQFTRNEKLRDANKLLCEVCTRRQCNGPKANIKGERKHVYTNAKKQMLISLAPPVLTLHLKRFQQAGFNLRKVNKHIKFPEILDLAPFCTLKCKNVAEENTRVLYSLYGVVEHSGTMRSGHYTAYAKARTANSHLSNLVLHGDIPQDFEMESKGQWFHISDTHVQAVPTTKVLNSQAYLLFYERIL
Chain of USP10 (Q14694 whole entry): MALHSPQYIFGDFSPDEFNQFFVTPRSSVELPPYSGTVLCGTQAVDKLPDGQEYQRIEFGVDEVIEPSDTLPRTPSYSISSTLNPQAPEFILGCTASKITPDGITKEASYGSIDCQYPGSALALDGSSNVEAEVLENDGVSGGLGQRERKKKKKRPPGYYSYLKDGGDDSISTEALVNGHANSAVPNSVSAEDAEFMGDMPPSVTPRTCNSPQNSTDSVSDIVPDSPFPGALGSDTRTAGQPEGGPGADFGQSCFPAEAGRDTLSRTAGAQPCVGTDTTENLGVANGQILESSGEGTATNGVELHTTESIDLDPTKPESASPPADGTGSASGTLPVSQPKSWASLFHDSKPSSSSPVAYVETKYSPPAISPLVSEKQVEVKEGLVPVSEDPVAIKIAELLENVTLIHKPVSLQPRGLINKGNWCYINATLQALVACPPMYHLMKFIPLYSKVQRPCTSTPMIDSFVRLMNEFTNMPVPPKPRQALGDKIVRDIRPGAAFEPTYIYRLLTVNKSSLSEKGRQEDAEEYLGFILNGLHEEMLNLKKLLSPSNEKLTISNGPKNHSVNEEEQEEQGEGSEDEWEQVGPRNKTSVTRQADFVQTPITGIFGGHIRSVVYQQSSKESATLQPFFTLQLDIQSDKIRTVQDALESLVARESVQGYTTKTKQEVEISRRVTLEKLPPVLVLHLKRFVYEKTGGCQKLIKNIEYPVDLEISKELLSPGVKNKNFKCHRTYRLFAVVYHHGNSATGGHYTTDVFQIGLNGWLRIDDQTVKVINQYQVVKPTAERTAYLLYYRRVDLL
Chain of UCHL1 (P09936 whole entry, looked up): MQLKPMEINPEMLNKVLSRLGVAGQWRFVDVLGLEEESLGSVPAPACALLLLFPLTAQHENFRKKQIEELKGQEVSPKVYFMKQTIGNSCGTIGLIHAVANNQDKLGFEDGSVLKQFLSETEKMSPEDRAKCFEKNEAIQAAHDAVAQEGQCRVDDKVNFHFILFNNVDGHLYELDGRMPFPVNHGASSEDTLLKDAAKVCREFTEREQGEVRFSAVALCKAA

CS(=O)(=O)c1ccc(NC(=O)CCl)cc1
log2 ratio of Biotin-Ahx-Ub-VS probe labelling (OTUD6B): -0.109 | log2 ratio of Biotin-Ahx-Ub-VS probe labelling (OTUD7B): -0.594 | log2 ratio of Biotin-Ahx-Ub-VS probe labelling (PRPF8): -0.257 | log2 ratio of Biotin-Ahx-Ub-VS probe labelling (PSMD7): 0.0407 | log2 ratio of Biotin-Ahx-Ub-VS probe labelling (UCHL1): -1.26 (active) | log2 ratio of Biotin-Ahx-Ub-VS probe labelling (UCHL3): 0.206 | log2 ratio of Biotin-Ahx-Ub-VS probe labelling (UCHL5): -0.282 | log2 ratio of Biotin-Ahx-Ub-VS probe labelling (USP10): -0.104 | log2 ratio of Biotin-Ahx-Ub-VS probe labelling (USP15): -0.136 | log2 ratio of Biotin-Ahx-Ub-VS probe labelling (USP16): -0.145
